Assay results reported in PubChem BioAssay (NCATS).
Records with an inconclusive call do not appear. The source made the active and inactive calls. Calls come from the whole dose curve; as a rule, active = well fitted curve in the direction sought with a large enough effect; inconclusive = small, poorly fitted or top-dose-only effect, or another doubt; inactive = no such curve, though single readings can be large; an effect the other way counts as inactive or inconclusive.

How the values were obtained:
[1] = qHTS assay for measurement of the activity of small molecule inhibitors on Zika virus induced Caspase-3 activity in human iPSC derived neural progenitor cells (hNPCs) (AID 1224857); settings: hNPCs ZIKV-induced caspase-3/7, Caspase-Glo luminescence, 6 h; series mostly up to 45.7 µM; note: % of control where 0% means no effect; nearly all actives have a fitted effect of over 65% in size
Summary of the method: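 Human iPSC-derived neural progenitor cells pretreated 1 hr with compounds, then infected with Zika virus (2 FFU/cell) for 6 hours at 37 C. Caspase-3/7 measured by Caspase-Glo luminescence; % inhibition calculated from induction scaled to uninfected (0%) and infected (100%) wells.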

[2] = qHTS assay for measurement of the activity of small molecule inhibitors on Zika virus induced Caspase-3 activity in human astrocytoma cells (AID 1224859); settings: SNB-19 ZIKV-induced caspase-3/7, luminescence, 6 h; series mostly up to 45.7 µM;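 note: plate controls were ZIKV-infected untreated cells for no effect and uninfected cells for full effect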
Summary of the method: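 SNB-19 astrocytoma cells, 250/well, pretreated 1 h with compounds, then Zika virus at 2 FFU/cell for 6 h at 37 C; Caspase-Glo 3/7 luminescence after 30 min; percent inhibition normalised to uninfected and infected controls.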

[3] = qHTS assay to identify small molecule inhibitors of chordoma cells - UCH-1 (AID 1259355); settings: UCH-1 chordoma viability, CellTiter-Glo, 48 h, combination, with auranofin plus four topoisomerase inhibitors; series mostly up to 46.1 µM; note: % is set by controls: 0 for no effect and ±100 for the full control effect; nearly all actives have a fitted effect of over 55% in size
Summary of the method: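 Luminescent ATP read-out (CellTiter-Glo, 30min at room temperature) measured viability of UCH-1 cells exposed for 48hr to test drugs at 15 concentrations, co-dosed with a five-agent combination of auranofin, camptothecin, doxorubicin, rubitecan and topotecan.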

[4] = qHTS assay to identify small molecule inhibitors of chordoma cells - UCH-2 (AID 1259356); settings: UCH-2 chordoma viability, CellTiter-Glo ATP luminescence, 48 h; series mostly up to 46.1 µM; note: % is set by controls: 0 for no effect and ±100 for the full control effect
[5] = Identifying Small Molecule Inhibitors of Pancreatic Cancer Stem Cells (A2780, Spheroid) (AID 1259357); settings: series mostly up to 46.1 µM;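 note: compound exposure lasted 48 h before the ATP luminescence read; 100% = DMSO treated cells and 0% = wells without cells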
Summary of the method: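 Monolayer and spheroid cultures are compared. Spheroids form over 14 days in stem cell medium on hydrogel-coated low-attachment plates, then are exposed to compound for 48 h before CellTiter-Glo luminescence.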

C[C@H]1O[C@H](O[C@H]2[C@H](O)[C@@H](O)[C@@H](O[C@H]3[C@H](O)[C@@H](O)[C@H](O)O[C@@H]3CO)O[C@@H]2CO)[C@H](O)[C@@H](O)[C@@H]1N[C@H]1C=C(CO)[C@@H](O)[C@H](O)[C@H]1O
inactive: outcome [1] | outcome [2] | Potency [3] | outcome [4]

CS(=O)(=O)c1ccc([C@@H](O)[C@@H](CF)NC(=O)C(Cl)Cl)cc1
inactive: outcome [1] | outcome [2] | Potency [3] | outcome [4]

COc1ccccc1O
inactive: outcome [1] | outcome [2] | Potency [3] | outcome [4]

CCN(CC)CCNC(=O)c1cc(Cl)c(N)cc1OC
inactive: outcome [1] | outcome [2] | Potency [3] | outcome [4]

CCOC(=O)[C@H](CCc1ccccc1)N[C@@H](C)C(=O)N1C(=O)N(C)C[C@H]1C(=O)O
inactive: outcome [1] | outcome [2] | Potency [3] | outcome [4]

N[C@@H](CSCCCO)C(=O)O
inactive: outcome [1] | outcome [2] | Potency [3] | outcome [4]

C#CCN(C)Cc1ccccc1
inactive: outcome [1] | outcome [2] | Potency [3] | outcome [4]

Cc1cc(CC(=O)O)n(C)c1C(=O)c1ccc(Cl)cc1
inactive: outcome [1] | outcome [2] | Potency [3] | outcome [4]

Cc1ncc([N+](=O)[O-])n1CC(O)CCl (stereo not given)
inactive: outcome [1] | outcome [2] | Potency [3] | outcome [4]

CCOc1nc2cccc(C(=O)O)c2n1Cc1ccc(-c2ccccc2-c2nn[nH]n2)cc1
inactive: outcome [1] | outcome [2] | Potency [3] | outcome [4]

COc1ccc(S(=O)(=O)Nc2nnc(CC(C)C)s2)cc1
inactive: outcome [1] | outcome [2] | Potency [3] | outcome [4]

C[C@@H]1C[C@H]2[C@@H]3C[C@H](F)C4=CC(=O)C=C[C@]4(C)[C@@]3(F)[C@@H](O)C[C@]2(C)[C@@]1(O)C(=O)CO
inactive: outcome [1] | outcome [2] | Potency [3] | outcome [4]

CCCCCCCCCCCCCCCCCCOCC(O)CO (stereo not given)
inactive: outcome [1] | outcome [2] | Potency [3] | outcome [4]

O=C1O[C@H]([C@@H](O)CO)C(O)=C1O
inactive: outcome [1] | outcome [2] | Potency [3] | outcome [4]

CC(=O)O[C@@]12CO[C@@H]1C[C@H](O)[C@@]1(C)C(=O)[C@H](O)C3=C(C)[C@@H](OC(=O)[C@H](O)[C@@H](NC(=O)OC(C)(C)C)c4ccccc4)C[C@@](O)([C@@H](OC(=O)c4ccccc4)[C@H]21)C3(C)C
inactive: outcome [5]

CC1(C)Oc2ccc(C#N)cc2[C@@H](N2CCCC2=O)[C@@H]1O
inactive: outcome [1] | Potency [3] | outcome [4]

N[C@H](C(=O)O)c1ccc(O)cc1
inactive: outcome [1] | Potency [3] | outcome [4]

COc1cc2[nH]c(=O)[nH]c(=O)c2cc1OC
inactive: outcome [1] | Potency [3] | outcome [4]

OC[C@H]1O[C@@H](O[C@@H]2[C@@H](CO)O[C@](O)(CO)[C@H]2O)[C@H](O)[C@@H](O)[C@H]1O
inactive: outcome [1] | Potency [3] | outcome [4]

Nc1ncnc2c1ncn2[C@@H]1O[C@H](CO)[C@@H](O)[C@H]1O
inactive: outcome [1] | Potency [3] | outcome [4]

CN(N=O)C(=O)N[C@@H]1[C@@H](O)[C@H](O)[C@@H](CO)O[C@@H]1O
inactive: outcome [1] | Potency [3] | outcome [4]

COC(=O)[C@H]1[C@H]2C[C@@H]3c4[nH]c5cc(OC)ccc5c4CCN3C[C@H]2C[C@@H](OC(=O)COc2ccc(OC)cc2)[C@@H]1OC
inactive: outcome [1] | Potency [3] | outcome [4]

COc1ccc2cc1Oc1ccc(cc1)C[C@H]1c3c(cc4c(c3Oc3cc5c(cc3OC)CCN(C)[C@@H]5C2)OCO4)CCN1C
inactive: outcome [1] | activity, negative = inhibition [3] -13.6% [at 1.88 µM] | outcome [4]

CC1(C)[C@@H]2CC[C@@]1(C)C(=O)C2
inactive: outcome [1] | Potency [3] | outcome [4]

COc1ccc2cc1Oc1cc3c(cc1OC)CC[N+](C)(C)[C@H]3Cc1ccc(cc1)Oc1c(OC)c(OC)cc3c1[C@@H](C2)[N+](C)(C)CC3
inactive: outcome [1] | Potency [3] | outcome [4]

O=C(Oc1ccccc1C(=O)O)c1ccccc1O
inactive: outcome [1] | Potency [3] | outcome [4]

Nc1ccc(S(=O)(=O)NC(=O)c2ccccc2)cc1
inactive: outcome [1] | Potency [3] | outcome [4]

CC(=O)Oc1c(C)c(C)c2c(c1C)CC[C@@](C)(CCC[C@H](C)CCC[C@H](C)CCCC(C)C)O2
inactive: outcome [1] | Potency [3] | outcome [4]

CC[N+](CC)(CC)CCOc1ccc(/C=C/c2ccccc2)cc1
inactive: outcome [1] | Potency [3] | outcome [4]

O=C1O[C@H](CO)[C@@H](O)[C@H](O)[C@H]1O
inactive: outcome [1] | Potency [3] | outcome [4]

CC1(C)OC(=O)NC1=O
inactive: outcome [1] | Potency [3] | outcome [4]
